According to article PMC11062922 (Nature Chemical Biology, 2023):
Like-named read-outs stand apart in the source and are kept apart here.

Legend:
Set-up in all cases: species or system human, MV4-11 + K-562 + COLO205 + SK-N-BE2 + OVCAR-8
NLK = conditions: read-out: apparent Kd, n = 1
FGFR1 = conditions: read-out: apparent Kd, compound concentrations: 100 nM and 1000 nM (sheet 'Samples'), n = 1
FRK = conditions: read-out: apparent Kd, n = 1
JAK1 = conditions: read-out: apparent Kd, n = 1
ACAD11 = conditions: read-out: apparent Kd, n = 1
ATR = conditions: read-out: apparent Kd, compound concentrations: 100 nM and 1000 nM (sheet 'Samples'), n = 1
CDK5 = conditions: read-out: apparent Kd, compound concentrations: 100 nM and 1000 nM (sheet 'Samples'), n = 1
FYN = conditions: read-out: apparent Kd, n = 1
IRAK4 = conditions: read-out: apparent Kd, n = 1
MAP2K1 = conditions: read-out: apparent Kd, compound concentrations: 100 nM and 1000 nM (sheet 'Samples'), n = 1
MAP4K1 = conditions: read-out: apparent Kd, compound concentrations: 100 nM and 1000 nM (sheet 'Samples'), n = 1
MAPKAPK2 = conditions: read-out: apparent Kd, n = 1
PIK3CA = conditions: read-out: apparent Kd, n = 1
PRKCB = conditions: read-out: apparent Kd; compound concentrations: 100 nM and 1000 nM (sheet 'Samples'), CATDS: 3.7264433576920599E-3; n = 1
ULK3 = conditions: read-out: apparent Kd, n = 1
DJA1 = system: T1, DJA1; conditions: read-out: apparent Kd; compound concentrations: 100 nM and 1000 nM (sheet 'Samples'), CATDS: 3.8361892236094597E-2; n = 1
T1 construct: gene DNAJA1

NQO2 = conditions: read-out: apparent Kd, n = 1
CDC7 = conditions: read-out: apparent Kd, n = 1
CDK6 = conditions: read-out: apparent Kd; compound concentrations: 100 nM and 1000 nM (sheet 'Samples'), CATDS: 0.103985986158265; n = 1
STK26 = conditions: read-out: apparent Kd; compound concentrations: 100 nM and 1000 nM (sheet 'Samples'), CATDS: 0.100922192371782; n = 1
[1] = compound concentrations:100 nM and 1000 nM (sheet 'Samples')

Compound: CCn1c(-c2nonc2N)nc2c(C#CC(C)(C)O)nc(CN3CCCC3)cc21 [GSK1000163A]
- potency estimated from few doses (NLK; compound concentrations: 100 nM and 1000 nM (sheet 'Samples'), CATDS: 0.163177352109245): 1.98 µM

Compound: Cl.Nc1c(C(=O)c2cccc(C#CCN3CCCCC3)c2)cnn1-c1ccc(F)cc1 [RO1154461-001]
- potency estimated from few doses (FGFR1; CATDS: 1.0359283946495801E-2): 1.68 µM
- potency estimated from few doses (FRK; compound concentrations: 100 nM and 1000 nM (sheet 'Samples'), CATDS: 1.2851217136808301E-2): 0.829 µM
- potency estimated from few doses (JAK1; compound concentrations: 100 nM and 1000 nM (sheet 'Samples'), CATDS: 1.11252993768114E-2): 1.29 µM

Compound: Cn1ncc2c(N)ncnc21 [SKF-18267]
- potency estimated from few doses (ACAD11; compound concentrations: 100 nM and 1000 nM (sheet 'Samples'), CATDS: 4.0481268472205602E-3): 1.3 µM
- potency estimated from few doses (ATR; CATDS: 6.4256483449106902E-3): 0.516 µM
- potency estimated from few doses (CDK5; CATDS: 4.5442394594478004E-3): 0.993 µM
- potency estimated from few doses (FGFR1; CATDS: 4.74692919335207E-3): 0.905 µM
- potency estimated from few doses (FRK; compound concentrations: 100 nM and 1000 nM (sheet 'Samples'), CATDS: 7.1234836872725703E-3): 0.436 µM
- potency estimated from few doses (FYN; compound concentrations: 100 nM and 1000 nM (sheet 'Samples'), CATDS: 7.0897882723323898E-3): 0.44 µM
- potency estimated from few doses (IRAK4; compound concentrations: 100 nM and 1000 nM (sheet 'Samples'), CATDS: 3.8610933772381499E-3): 1.46 µM
- potency estimated from few doses (JAK1; compound concentrations: 100 nM and 1000 nM (sheet 'Samples'), CATDS: 4.8033962123192799E-3): 0.883 µM
- potency estimated from few doses (MAP2K1; CATDS: 3.7479108323340499E-3): 1.59 µM
- potency estimated from few doses (MAP4K1; CATDS: 5.1468947283468203E-3): 0.769 µM
- potency estimated from few doses (MAPKAPK2; compound concentrations: 100 nM and 1000 nM (sheet 'Samples'), CATDS: 4.1039976146892603E-3): 1.25 µM
- potency estimated from few doses (PIK3CA; compound concentrations: 100 nM and 1000 nM (sheet 'Samples'), CATDS: 3.6748488763129201E-2): 0.0533 µM
- potency estimated from few doses (PRKCB): 1.61 µM
- potency estimated from few doses (ULK3; compound concentrations: 100 nM and 1000 nM (sheet 'Samples'), CATDS: 5.6428686263863704E-3): 0.647 µM

Compound: Cl.ON=C1CCc2cc(-c3nc(C4CCNCC4)[nH]c3-c3ccncc3)ccc21 [SB-614067-R]
- potency estimated from few doses (MAPKAPK2; [1]): 0.874 µM

Compound: COc1cccc2c(-c3ccncc3)c(-c3ccc(F)cc3)nn12 [GW468513X]
- potency estimated from few doses (DJA1): 1.52 µM
- potency estimated from few doses (MAPKAPK2; compound concentrations: 100 nM and 1000 nM (sheet 'Samples'), CATDS: 0.11200666699730499): 0.0806 µM

Compound: CN(c1ccc(NC(=O)N2CCN(CCCN3CCOCC3)CC2)cc1)c1ccnc(Nc2ccc(CS(C)(=O)=O)cc2)n1.Cl [GW830899A]
- potency estimated from few doses (ACAD11; compound concentrations: 100 nM and 1000 nM (sheet 'Samples'), CATDS: 1.8100646511475499E-2): 2.06 µM
- potency estimated from few doses (NQO2; compound concentrations: 100 nM and 1000 nM (sheet 'Samples'), CATDS: 3.2370847772948297E-2): 0.552 µM
- potency estimated from few doses (ULK3; compound concentrations: 100 nM and 1000 nM (sheet 'Samples'), CATDS: 2.3659630965279298E-2): 1.01 µM

Compound: Fc1ccc(-c2c(-c3ccncc3)[nH]c3cccnc23)cc1 [RO1153853-000]
- potency estimated from few doses (MAPKAPK2; compound concentrations: 100 nM and 1000 nM (sheet 'Samples'), CATDS: 8.5753103075807094E-2): 0.373 µM

Compound: NCCNS(=O)(=O)c1ccc(-c2ccnc3[nH]ccc23)cc1 [GSK977617A]
- potency estimated from few doses (FRK; [1]): 0.832 µM
- potency estimated from few doses (FYN; [1]): 1.01 µM

Compound: CCn1c(-c2nonc2N)nc2c(-c3ccccc3)ncc(OCCCN)c21.CCn1c(-c2nonc2N)nc2c(-c3ccccc3)ncc(OCCCN)c21.O=C(O)C(F)(F)F.O=C(O)C(F)(F)F [GSK260205A]
- potency estimated from few doses (CDC7; compound concentrations: 100 nM and 1000 nM (sheet 'Samples'), CATDS: 3.6033754639237303E-2): 0.714 µM
- potency estimated from few doses (MAPKAPK2; compound concentrations: 100 nM and 1000 nM (sheet 'Samples'), CATDS: 0.102958619201112): 0.0744 µM
- potency estimated from few doses (NLK; compound concentrations: 100 nM and 1000 nM (sheet 'Samples'), CATDS: 6.7931350663373802E-2): 0.162 µM

Compound: Clc1cc(Cl)cc(Nc2ccnc(Nc3cc(Cl)cc(Cl)c3)n2)c1 [GSK175726A]
- potency estimated from few doses (ATR; CATDS: 1.4419933534352201E-2): 0.267 µM
- potency estimated from few doses (FRK; compound concentrations: 100 nM and 1000 nM (sheet 'Samples'), CATDS: 1.3675373024535401E-2): 0.305 µM
- potency estimated from few doses (FYN; compound concentrations: 100 nM and 1000 nM (sheet 'Samples'), CATDS: 1.87889991520305E-2): 0.15 µM

Compound: COc1ccc(-c2cc3c(N)ncnc3o2)cc1 [GW642138X]
- potency estimated from few doses (CDK6): 1.7 µM
- potency estimated from few doses (IRAK4; compound concentrations: 100 nM and 1000 nM (sheet 'Samples'), CATDS: 9.7145824911744297E-2): 1.95 µM
- potency estimated from few doses (STK26): 1.8 µM

Compound: O=C(O)C(F)(F)F.O=c1[nH]ccc2nc(N[C@@H]3CCNC3)nc(Nc3ccc4c(c3)S(=O)(=O)CC4)c12 [GSK2181306A]
- potency estimated from few doses (ACAD11; compound concentrations: 100 nM and 1000 nM (sheet 'Samples'), CATDS: 2.2275059319964801E-2): 0.145 µM
- potency estimated from few doses (CDC7; compound concentrations: 100 nM and 1000 nM (sheet 'Samples'), CATDS: 3.8653220202105501E-2): 0.0571 µM
- potency estimated from few doses (CDK5; CATDS: 1.15516504850929E-2): 0.571 µM
- potency estimated from few doses (MAP2K1; CATDS: 9.6647970877986305E-3): 0.947 µM
- potency estimated from few doses (MAP4K1; CATDS: 1.18408436386705E-2): 0.536 µM
- potency estimated from few doses (ULK3; compound concentrations: 100 nM and 1000 nM (sheet 'Samples'), CATDS: 1.2312862576378401E-2): 0.487 µM

Compound: Cc1cccc(Nc2nc(N[C@H]3CCNC3)ncc2C(N)=O)c1.Cl [GSK2197149A]
- potency estimated from few doses (IRAK4; [1]): 1.57 µM
- potency estimated from few doses (JAK1; [1]): 1.24 µM
- potency estimated from few doses (PIK3CA; [1]): 0.11 µM

Compound: CC(C)Oc1ccc2c(-c3ccnc(Nc4ccc(N5CCN(C)CC5)cc4)n3)cnn2n1 [GW696155X]
- potency estimated from few doses (CDC7; [1]): 1.44 µM
- potency estimated from few doses (NQO2; [1]): 1.06 µM
- potency estimated from few doses (ULK3; [1]): 0.29 µM

Compound: CS(=O)(=O)CCn1c(=O)c(Oc2ccc(F)cc2F)cc2cnc(NC3CCOCC3)nc21 [RO5027956-000]
- potency estimated from few doses (ACAD11; [1]): 1.69 µM
- potency estimated from few doses (MAPKAPK2; [1]): 0.0159 µM
- potency estimated from few doses (NLK; [1]): 0.0559 µM
